This is an account of results in PubChem BioAssay AID504332 (National Center for Advancing Translational Sciences (NCATS), 2011).

About 31,000 (8.9%) of roughly 350,000 compounds were called active. Where a call stands in place of a potency, no number is given. Not shown: some 15% with an inconclusive outcome. Calls come from the whole dose curve; as a rule, active = well fitted inhibition curve with a large enough effect; inconclusive = small, poorly fitted or top-dose-only effect; inactive = no such curve, though single readings can be large or run the other way. Many of the other results were omitted from the sample, so actives are more common in it than they were.
Potency is the fitted concentration of half-maximal effect.

Chain of Histone-lysine N-methyltransferase EHMT2 (Homo sapiens) (Q96KQ7 913-1193 limits assumed): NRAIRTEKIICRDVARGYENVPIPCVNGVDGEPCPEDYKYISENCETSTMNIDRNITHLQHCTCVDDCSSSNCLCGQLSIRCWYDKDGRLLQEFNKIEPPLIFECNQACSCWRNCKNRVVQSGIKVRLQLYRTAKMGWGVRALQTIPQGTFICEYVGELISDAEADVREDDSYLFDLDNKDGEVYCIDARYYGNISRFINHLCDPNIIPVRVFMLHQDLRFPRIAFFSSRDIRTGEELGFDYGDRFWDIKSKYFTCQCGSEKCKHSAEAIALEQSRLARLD

The target of the experiment is Histone-lysine N-methyltransferase EHMT2 (Homo sapiens) (UniProt Q96KQ7). Kind of experiment: qHTS Assay for Inhibitors of Histone Lysine Methyltransferase G9a. Note: nearly all actives have a fitted effect of over 75% in size. To be noted: G9a H3K9 monomethylation, AlphaScreen, 2 h; series mostly up to 59 µM. Summed up:
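Quantitative HTS format: methyltransferase activity on a biotin-tagged H3K9 peptide is measured by AlphaScreen, using a rabbit anti-monomethyl-H3K9 antibody with streptavidin donor and anti-IgG acceptor beads. Final levels are 20 nM enzyme, 500 nM peptide, 20 uM SAM; 2 h RT.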
(In qHTS, concentration-response curves come from the screen itself.)
Consider `CC1=C(C(=O)OCC(C)C)C(c2ccc(OCc3ccccc3)cc2)N2C(=O)CCSC2=N1` (centres undefined), for which the Potency entry is “inactive”. Same read-out and setting: for `Cc1c(NC(=O)/C=C/C(=O)O)cccc1[N+](=O)[O-]` the value was 39.8 µM (active).

For `COc1cc(/C=C2\SC(=O)NC2=O)ccc1OCc1ccc(Cl)nc1`, the activity, negative = inhibition is 21.1% [at 2.33 µM] (inactive).

Turning to `Cc1ccc(S(=O)(=O)N[C@@H](Cc2ccccc2)C(=O)N2CCC(C(=O)N[C@H](C(=O)O)C(C)O)CC2)cc1` (some centres undefined), the Potency result was “inactive”. On the same count and under the same terms, for `S=c1[nH]nc(NCCc2ccccc2)s1` the value was 0.316 µM (active); for `COc1ccc(CC(=O)Nc2sc(Cc3ccccc3)c(C)c2C(N)=O)cc1`, “inactive”. Same read-out and setting: for `COc1cccc(N(CC(=O)NC2CCCC2)C(=O)Cn2nnc(-c3ccc(C)o3)n2)c1` the value was “inactive”; for `CCc1ccc2c(c1)C(c1ccc([N+](=O)[O-])cc1)=NNC(c1ccccc1)=N2`, “inactive”. As to `CCC1OC(c2ccc([N+](=O)[O-])cc2)=Nc2ccccc21` (centres undefined), the Potency was 44.7 µM (active). Still for that read-out and setting: in the case of `CC1Cc2cc(S(=O)(=O)CCC(=O)Nc3ccc(F)c(Cl)c3)ccc2N1C(=O)C1CC1` (centres undefined) it was “inactive”. Turning to `CCC(CC)c1nnc(NC(=O)c2nn(C)c(=O)c3ccccc23)s1`, the Potency result was “inactive”. Same read-out and setting: in the case of `Cc1cc(C)cc(NC(=O)COc2coc(CN3CCN(c4ccccc4)CC3)cc2=O)c1` it was “inactive”; in that of `CC(=O)NCCC(=O)Nc1cc(S(=O)(=O)N2CCOCC2)ccc1N1CCOCC1`, “inactive”. With `CC1(c2ccc(Cl)cc2Cl)NC(=O)N(CC(=O)Nc2cccnc2Cl)C1=O` (centres undefined), the activity, negative = inhibition is -2.03% [at 102 µM] (inactive).

As for `Cc1ccc2nc(SCC(=O)Nc3cccc4ccccc34)nc(=O)n2c1`, the activity, negative = inhibition was -26.2% [at 102 µM] (inactive). For the compound `COC(=O)c1ccccc1NC(=O)c1cc(-c2ccccc2O)no1`, the Potency entry was “inactive”. For the compound `CN(C)CCNC(=O)c1[nH]nc2c1CCc1ccccc1-2`, the Potency was 44.7 µM (active). Consider `CCCC(=O)N(CCN1CCOCC1)c1nc2ccc(OCC)cc2s1`, for which the Potency entry was “inactive”. Still for that read-out and setting: for `CCN(CC)c1ccc2c(Nc3ccccc3)c(C=O)c(=O)oc2c1` the value was “inactive”. On to `Cn1c(SCC(=O)N2CCCC2)nnc1-c1ccc2c(c1)OCO2`, for which the Potency result is “inactive”. Still for that read-out and setting: in the case of `COc1ccc(NC(=O)C2CCN(c3ccc(Sc4ccc(C)cc4)nn3)CC2)c(OC)c1` it was “inactive”.

Turning to `C/C=C/C=N/NC(=O)c1ccncc1`, the activity, negative = inhibition is 3.78% [at 12.7 µM] (inactive). With `Cc1ccc(C)c(OCC(=O)Nc2sc3c(c2C#N)CCCC3)c1C`, the Potency entry was “inactive”. Still for that read-out and setting: in the case of `CCOC(=O)CSC1=C(C#N)C(c2ccco2)C(C(=O)OCc2ccccc2)=C(C)N1` (centres undefined) it was “inactive”. Still for that read-out and setting: for `CC(=O)c1ccccc1OCc1ccc(C(=O)c2ccccc2)cc1` the value was “inactive”. Turning to `Cc1ccc(NS(=O)(=O)c2ccc(N/N=C/c3ccccc3OCC(=O)O)c([N+](=O)[O-])c2)c(C)c1`, the Potency entry was “inactive”. In the case of `O=C(c1cc(-c2ccco2)nc2ccccc12)N(Cc1nnc(-c2ccc(Cl)cc2)o1)C1CC1`, the Potency is 5.01 µM (active). On to `COC(=O)c1ccc2c(c1)N(CC(=O)Nc1ccc(C)c(C)c1)C(=O)c1ccccc1S2`, for which the Potency entry was “inactive”. On the same count and under the same terms, for `COc1ccc(CCNC(=O)CCC(=O)NC2CCCCC2)cc1OC` the value was “inactive”; for `O=C(COC(=O)Cn1cnc2ccccc21)Nc1cccc2c1C(=O)c1ccccc1C2=O`, 12.6 µM (active); for `COc1ccc(/C=C/C(=O)NC(=S)N2CCCC(C(N)=O)C2)cc1` (centres undefined), 79.4 µM (active). Still for that read-out and setting: in the case of `O=C(CNC(=O)C1COc2ccccc2O1)N/N=C/c1cc(Br)c(O)c(Br)c1` (centres undefined) it was 89.1 µM (active); in that of `COc1ccc2oc(=O)c(-c3cn4c(n3)sc3cc(OC)ccc34)cc2c1`, “inactive”; in that of `NS(=O)(=O)c1ccc(NC(=S)NC(=O)c2cccc(Br)c2)cc1`, “inactive”. Consider `CCOC(=O)c1ccc(NC(=O)C2CC(=O)N(c3ccc(C(C)C)cc3)C2)cc1` (centres undefined), for which the Potency result was “inactive”.

With `COc1ccccc1CSc1ncc(-c2ccc([N+](=O)[O-])cc2)[nH]1`, the Potency was 8.91 µM (active).

As for `Cc1ccc2nc(SCC(=O)NC3CCCC3)[nH]c2c1`, the activity, negative = inhibition is 12.5% [at 102 µM] (inactive). For `O=C(NCc1cccc(Cl)c1)C1CCN(c2nnc(N3CCCC3=O)s2)CC1`, the Potency result was “inactive”.

On to `CCc1ccc2nc(N(CCCN(C)C)C(=O)c3ccc4c(c3)OCCO4)sc2c1`, for which the Potency entry is “inactive”. In the case of `CCCCn1c(N)c(N(CC(C)C)C(=O)c2cnc(C)cn2)c(=O)[nH]c1=O`, the Potency entry was “inactive”. On to `COc1ccc(N2CCN(S(=O)(=O)c3ccc4c(c3)NC(=O)C(C)C(=O)N4)CC2)cc1` (centres undefined), for which the activity, negative = inhibition was -7.4% [at 102 µM] (inactive).

On to `C=CCOc1ccc(/C=C/C(=O)OC(C)C(=O)Nc2ccc(NC(C)=O)cc2)cc1` (centres undefined), for which the activity, negative = inhibition is -0.879% [at 102 µM] (inactive).

`O=C(Cn1c(=O)n(Cc2cccs2)c(=O)c2cccnc21)Nc1ccc(F)cc1`: the Potency entry is “inactive”.

For `COc1ccc(CC(=O)Nc2nc(-c3ccc(F)c(F)c3)cs2)cc1OC`, the activity, negative = inhibition is -13.8% [at 102 µM] (inactive). For `CN(C(=O)COC(=O)Cn1cnc2c1c(=O)n(C)c(=O)n2C)C1(C#N)CCCCC1`, the activity, negative = inhibition was 24% [at 12.7 µM] (inactive). Turning to `COC(=O)c1sc2ncccc2c1-n1c(C)ccc1C`, the Potency result was “inactive”. In the case of `COc1ccccc1NC(=O)c1cc(S(=O)(=O)NCCc2ccccc2)ccc1F`, the Potency result was “inactive”.

As to `O=C(O)c1ccccc1NC(=S)NC(NC(=O)c1ccccc1[N+](=O)[O-])C(Cl)(Cl)Cl` (centres undefined), the Potency was 12.6 µM (active). On the same count and under the same terms, for `CC(OC(=O)CN1C(=O)COc2ccccc21)C(=O)NCc1ccc(F)cc1` (centres undefined) the value was “inactive”; for `CC(C)Oc1ccc(NC(=O)c2cc3ccccc3o2)cc1`, “inactive”. With `Cc1c(NC(=O)C(C)Oc2cccc(Cl)c2)c(=O)n(-c2ccccc2)n1C` (centres undefined), the Potency result was “inactive”. On to `COc1ccc(CC(=O)NCC(=O)N/N=C/c2cc(Br)ccc2OC)cc1`, for which the Potency entry is “inactive”.

As for `CS(=O)(=O)Nc1cccc(C2=NN(C(=O)c3cccc(F)c3)C(c3cccs3)C2)c1` (centres undefined), the Potency result is “inactive”. The same measure, in the same setting: in the case of `CCOc1ccc(CN2CCN(Cc3ccon3)CC2CCO)cc1` (centres undefined) it was “inactive”.

With `CCOc1ccc(OCC)c(NC(=O)c2cc(C)nc3c2c(C)nn3-c2cccc(Cl)c2C)c1`, the Potency result is “inactive”. For the compound `CCCCn1c(N)c(N(CC)C(=O)c2ccc(N(C)S(=O)(=O)c3ccc(C)cc3)cc2)c(=O)[nH]c1=O`, the activity, negative = inhibition was 8.91% [at 12.7 µM] (inactive). With `OCc1cnc(SCc2ccc(F)cc2)n1Cc1ccc(F)cc1`, the Potency entry is “inactive”. Take `Cn1c(SCC(=O)c2ccc(F)cc2)nnc1-c1ccccn1`: the Potency result was “inactive”. The same measure, in the same setting: in the case of `CSc1nc(-c2ccc(F)cc2)nc2c1Cc1c(CO)cnc(C)c1O2` it was “inactive”; in that of `COc1ccc(CNC(=O)COCc2cc(-c3cccs3)on2)cc1OC`, “inactive”; in that of `CCCn1c(N)c(C(=O)CSc2nnc3n2CCCCC3)c(=O)[nH]c1=O`, “inactive”. For the compound `CNC(=S)NNC(=O)c1sccc1OCc1ccccc1`, the Potency was 50.1 µM (active). Still for that read-out and setting: for `COc1cccc(OCCn2c(-c3ccc(Br)cc3)nc3ccccc3c2=O)c1` the value was “inactive”; for `COC(=O)c1ccc(NC(=O)CSc2nnc(C3CC3)n2C)cc1`, “inactive”. On the same count and under the same terms, for `Cc1ccc(CC2(O)CCN(CCOc3ccc(O)cc3)CC2)cc1` the value was “inactive”; for `CCC1=Nc2cc(C(=O)NCC(C)c3ccccc3)ccc2Sc2ccc(C)cc21` (centres undefined), “inactive”. Still for that read-out and setting: in the case of `COc1ccc(S(=O)(=O)N2CCOCC2)cc1NC(=O)COc1ccccc1` it was 12.6 µM (active); in that of `O=C(COc1ccc(Cl)cc1[N+](=O)[O-])N1CCCCC1`, “inactive”. With `CC(C)CC(=O)N1CCC(O)(CS(=O)(=O)Cc2ccccc2)CC1`, the Potency entry was “inactive”. Same read-out and setting: for `O=C(CCN1C(=O)/C(=C/c2cccs2)SC1=S)NNC(=O)c1cccc(O)c1` the value was “inactive”. Same read-out and setting: for `O=C(/C=C/c1c(Cl)cccc1Cl)NCc1ccccc1` the value was “inactive”; for `O=C(N/N=C/c1cccc(Br)c1)c1ccc(N2CCCC2=O)cc1`, 79.4 µM (active). For the compound `Cc1ccc(C(C(=O)NCc2ccco2)N(CC2CCCO2)C(=O)Cn2nnc3ccccc32)cc1` (centres undefined), the Potency entry is “inactive”. On to `Cc1cccc(N2CCN(C(=O)c3cc4c(=O)oc5ccccc5c4s3)CC2C)c1` (centres undefined), for which the Potency entry is “inactive”. Consider `COc1cc(-c2cc3n(C)c(C)c(CCC(=O)Nc4ccc(F)cc4)c(=O)n3n2)cc(OC)c1OC`, for which the Potency entry is “inactive”. The same measure, in the same setting: in the case of `O=C(NN1C(=O)C2C3C=CC(C4CC34)C2C1=O)c1ccc(Cl)cc1` (centres undefined) it was “inactive”; in that of `CC(=O)NC(CC(=O)Nc1cccc(S(=O)(=O)N2CCCC2)c1)c1ccccc1` (centres undefined), “inactive”; in that of `COc1ccc(CN2CCCC(C(=O)N3CCCCC3)C2)cc1` (centres undefined), 11.2 µM (active). Consider `O=C(Nc1ccc(N2CCCCC2)cc1)c1cc(S(=O)(=O)N2CCOCC2)ccc1F`, for which the Potency was 17.8 µM (active).

Take `CC(OC(=O)CCCc1c[nH]c2ccccc12)C(=O)Nc1ccc(S(N)(=O)=O)cc1` (centres undefined): the activity, negative = inhibition was 14.8% [at 0.501 µM] (inactive). Take `CCC1(C)Cc2c(sc3nc(SC)[nH]c(=O)c23)CO1` (centres undefined): the Potency was 44.7 µM (active). Turning to `CN(C)S(=O)(=O)c1ccc(NC(=O)COC(=O)Cn2[nH]c(=O)c3ccccc3c2=O)cc1`, the activity, negative = inhibition is 0.845% [at 102 µM] (inactive). Turning to `COc1cc(NS(=O)(=O)c2ccc(NC(C)=O)cc2)cc(OC)c1`, the Potency entry was “inactive”.

With `C=CCn1c(=O)c(C(=O)NCc2ccc3c(c2)OCO3)c(O)c2ccccc21`, the Potency entry was “inactive”. Turning to `N#C/C=C1\Sc2ccccc2C(=O)N1CC(=O)N1CCN(S(=O)(=O)c2ccccc2)CC1`, the Potency is 70.8 µM (active). Still for that read-out and setting: for `CCNC(=S)N1CCN(C(=O)c2ccco2)CC1` the value was “inactive”. Regarding `Cc1ccc2cccc(NC(=O)c3cccc4ccccc34)c2n1`, the Potency result was “inactive”. On the same count and under the same terms, in the case of `COCCN(CCOC)c1nc(N)c2c(N)nc3c(c2c1C#N)CC(=O)N3Cc1ccc(Cl)cc1` it was 17.8 µM (active); in that of `CCOC(=O)c1ccc(NC(=O)c2csc3c2CCCCC3)cc1`, “inactive”; in that of `O=C(/C=C/c1ccccc1)N1CCN(Cc2cc(=O)n3nc(-c4ccccc4F)sc3n2)CC1`, “inactive”. Regarding `Cc1ccc(Cn2ccc(NC(=O)C3C4CCC(C4)C3C(=O)O)n2)cc1` (centres undefined), the Potency was 56.2 µM (active). The same measure, in the same setting: in the case of `CCCCN1C(=O)c2[nH]nc(-c3ccccc3O)c2C1c1cccc(OCc2ccccc2)c1` (centres undefined) it was “inactive”.

In the case of `COc1ccc(CNC(=O)CSc2n[nH]c(N)n2)cc1OC`, the Potency is 79.4 µM (active).

In the case of `Cc1csc2nc(COc3ccc(NC(=O)COc4ccccc4)cc3)cc(=O)n12`, the Potency entry was “inactive”.
